Cycloheximide cs = counter-screen hit for Shiga toxin inhibitors, cycloheximide; max response, %; hit rate 12% among 300,000; cell reporter, cycloheximide protein synthesis inhibition counterscreen; AID 2314; in the data active = max response mostly above about 13%, no sharp cut-off; inactive = mostly below about 14%; also: read at 38.3 µM for the half of the compounds with a filed dose; 0% is about no effect
Lassa entry inh = Lassa virus entry inhibition | Lassa virus pseudotype entry inhibition, cell reporter | Potency, µM (top dose mostly 37.9 µM), for the others: at the highest dose activity change, negative = inhibition, hits mostly inhibitors | hit rate 1.2% among 300,000 | AID 540256; calls by dose curve; tested in HEK293 cells; also: potency is read from the fitted curve at half-maximal effect; % is scaled to controls: 0 for no effect and ±100 for the full control effect; nearly all actives have a fitted effect of over 50% in size
Pf growth 96h = inhibits malaria parasite growth, 96 h. P. falciparum luciferase reporter growth, 96 h. Potency, µM (doses to about 28.7 µM), for inactives: at the highest dose activity change, negative = inhibition, actives largely listed as inhibitors. hit rate 6.9% among 320,000. AID 504834; also: potency is read from the fitted curve at half-maximal effect; % is scaled to controls: 0 for no effect and ±100 for the full control effect
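Luminescence readout: decreased luciferase signal marks inhibited growth of reporter-expressing P. falciparum in infected red cells (2% hematocrit, 0.05% parasitemia final), exposed to compound two generations (96 h, 37 C, 5% CO2).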
Pf growth 48h = inhibits P. falciparum growth in the first generation, 48 h; Potency, µM (doses to about 28.7 µM), for inactives: top-dose activity change, negative = inhibition, actives largely listed as inhibitors; P. falciparum luciferase growth in erythrocytes, 48 h; hit rate 5.9% among 310,000; also: potency is read from the fitted curve at half-maximal effect; % is scaled to controls: 0 for no effect and ±100 for the full control effect
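Parasite viability was followed by luminescence of a genomically integrated firefly luciferase. Cultures held 0.1% parasitemia at 2% hematocrit (final), incubated under 5% CO2 at 37 C.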
MARV entry inh = inhibitors of Marburg virus binding or cell entry | Marburg virus pseudotyped entry inhibition, cell reporter | Potency, µM (series often up to 37.8 µM), for the others: at the top dose activity change, negative = inhibition, hits mostly inhibitors | hit rate 1.8% among 300,000 | AID 540276; calls by dose curve; tested in HEK293 cells; also: potency is read from the fitted curve at half-maximal effect; % is scaled to controls: 0 for no effect and ±100 for the full control effect
Shiga toxin inh = Shiga toxin inhibition; Vero cells, Shiga toxin protein synthesis inhibition reporter; AID 2315; inhibition, % at 38.7 µM; hit rate 9.2% among 290,000; in the data active = inhibition mostly above about 28%, no sharp cut-off; inactive = mostly below about 43%; also: 0% is about no effect
* marks the source's active call; other numbers are inactive results; ? = inconclusive; . = no result given; + = active, no number; [ ] = remark or other dose. Compounds with a hit are over-represented: about 19% of the library has one in this group of screens. Unless noted, calls follow the shape of the dose curve; as a rule, active = well fitted inhibition curve with a large enough effect; inconclusive = small, poorly fitted or top-dose-only effect, or another doubt; inactive = no such curve, though single readings can be large or run the other way.

SMILES	Cycloheximide cs	Lassa entry inh	Pf growth 96h	Pf growth 48h	MARV entry inh	Shiga toxin inh
COc1cc(NC(=S)NCCO)c(OC)cc1Cl	-2	11%	-10%	0%	8%[46.1 µM]	-7
Cc1nc(C)n(CCNS(=O)(=O)c2ccccc2)n1	-7	-12%[46.1 µM]	-3%	2%	-4%[46.1 µM]	-17
C=CCNC(=O)c1ccc(-n2cccc2)cc1	30*	?	0%	48%	?	31
CCn1c(SCC(=O)Nc2nc3ccccc3s2)nnc1-c1ccc(OC)cc1	10	-2%	.	13%	-2%[46.1 µM]	18
CC(=Nc1ccc(Br)cc1)c1sc2ccccc2c1O	60*	.	124%	157%	.	111*
COc1ccc(NC(=O)C2CCN(S(=O)(=O)c3c(C)noc3/C=C/c3cccs3)CC2)cc1	.	16%[46.1 µM]	.	.	14%[46.1 µM]	.
Cn1c(CCNC(=O)c2ccccc2Cl)n[nH]c1=S	-3	-2%	131%	48%	16%	1
O=C(Nc1ccc2[nH]ncc2c1)c1cccc(F)c1	29*	19%	60%	56%	4%	65*
Cc1ccc(C(=O)C(NC(=O)c2ccco2)Nc2sc3c(c2C(N)=O)CCCC3)cc1 (configuration not stated)	13*	.	28%	?	7%	+
Cc1c(CN2CCN(C)C(CCO)C2)[nH]c2c(Cl)cccc12 (configuration not stated)	1	-1%	?	-22%	-19%	-6
CCC(CC)C(=O)Nc1cccc(/C(C)=N\NC(=O)c2ccc(C)s2)c1	14*	-6%	7%	-22%	-7%	14
CC(C)c1nnc(NC(=O)CCS(=O)(=O)c2nc(-c3cccs3)cc(C(F)(F)F)n2)s1	3	?	0.74µM*	28%	13µM*	-7
COc1cc(CCC(=O)Nc2nnc(C)s2)cc(OC)c1OC	-3	?	-7%	14%	?	-10
O=C(/C=C/c1cccs1)N1CCC2(CC1)Oc1ccc(Cl)cc1C(=O)C21CC(c2ccccc2)=NO1 (configuration not stated)	-2	.	?	13µM*	.	7
c1ccc(OCc2nc3c4c(ncn3n2)-c2ccccc2CC42CCCC2)cc1	-2	-2%	-4%	13µM*	0%	-4
O=C(Nc1ccccc1)N1CCCc2ccccc21	13	9%	?	17%	?	26*
CCSc1oc(-c2cccs2)nc1S(=O)(=O)c1ccc(Br)cc1	.	?	.	.	-16%[46.1 µM]	.
COc1cccc(CN2CCc3ccc(NC(=O)CCc4ccc(C)cc4)cc3C2)c1O	14	.	?	?	.	-3
O=C(CCC1COc2ccccc2O1)Nc1ncccc1O (configuration not stated)	1	-1%	11%	-9%	?	-2
O=C(CSc1nnc2c(n1)[nH]c1ccc(F)cc12)N1CCOCC1	5	-3%	10%	3%	-6%	-3
O=C(O)c1ccc(-c2sc(Nc3ccccc3)n[n+]2-c2ccccc2)cc1	20*	.	-23%	43%	.	26
COCCNC(=O)Cc1c(C)c2cc3c(cc2oc1=O)OC(C)(C)CC3	14*	-24%[46.1 µM]	-1%	19%	-1%[46.1 µM]	21
CCOC(=O)C1(CCc2ccccc2)CCN(C(=O)CCc2cnccn2)CC1	24*	-11%[46.1 µM]	11%	?	-1%[46.1 µM]	55*
O=C1NC(=O)N(Cc2ccccc2)C(=O)/C1=C\C=C\c1ccco1	30*	?	?	14%	?	37
CC(=O)Nc1c(C(=O)c2ccc(F)cc2)oc2ccccc12	-5	-1%	-9%	14%	-15%	-11
SMILES	Cycloheximide cs	Lassa entry inh	Pf growth 96h	Pf growth 48h	MARV entry inh	Shiga toxin inh
Cc1cc2[nH]c(=O)c(=O)[nH]c2cc1S(=O)(=O)Nc1cccc(F)c1	-1	.	-2%	14%	.	-4
COc1cccc(N=c2oc3cc(O)ccc3cc2C(=O)NCC2CCCO2)c1 (configuration not stated)	13*	3%[46.1 µM]	?	?	?	65
c1ccc(NC2=NCCCS2)cc1	-1	.	1%	-25%	.	-1
Nc1nonc1-n1nnc(C(=O)N/N=C/c2cccnc2)c1-c1ccccc1	-8	.	12µM*	?	.	-8
COc1cc(NC(=S)N2CCN(S(C)(=O)=O)CC2)cc(OC)c1	1	2%[46.1 µM]	?	7%	4%[46.1 µM]	-7
COc1ccc(C(=O)NC(=S)Nc2ccccc2F)cc1	56*	19%	?	144%	?	67*
Cc1cccc(CC(=O)Nc2cccc(-c3nc4cccnc4s3)c2)c1	.	5%[46.1 µM]	.	.	-19%[46.1 µM]	.
CC(C)=CCc1c(O)cc2oc3c(CC=C(C)C)c(O)c(O)c(CC=C(C)C)c3c(=O)c2c1O	-2	.	4%	13µM*	.	18
Cc1ccc(CNC(=O)c2ccccc2N)cc1	1	31%[14.3 µM]	-7%	41%	14%	10
O=C(N/N=C/c1c[nH]c2ccccc12)c1ccc([N+](=O)[O-])cc1Cl	17	.	21%	-4%	.	34
O=C(CSc1nc(=O)n(Cc2ccco2)c2c1CCC2)NCc1ccc(F)cc1	.	2%[46.1 µM]	.	.	.	.
O=C1C=C(c2ccccc2)C[C@@H](c2ccc3c(c2)OCO3)C1	.	.	16%	-23%	.	.
N#Cc1ccc(Oc2nc(Nc3ccc(F)cc3)nc(N3CCCC3)n2)cc1	-3	1%	4.1µM*	.	-6%	8
Cc1ccccc1C(=O)NNC(=O)c1ccncc1	-2	?	?	1%	1%	-2
COc1ccc(N2CCN(c3ncnc4scc(-c5ccc(F)cc5)c34)CC2)cc1	11	-11%	12µM*	?	?	-6
Cc1onc(-c2ccccc2)c1-c1ccnc(N)n1	-1	18%	?	1%	1%	-5
Cc1ccc(O)c(N=Nc2nccs2)c1	.	.	-67%	?	.	.
Cc1ccccc1OCC(=O)Nc1ccc2[nH]ncc2c1	15*	?	12µM*	23%	19%	16
CCOc1ccccc1/C=C(\NC(=O)c1ccccc1)C(=O)NCCC(=O)O	32	4%	-7%	21%	?	43*
CCOC(=O)C1=C(N)n2c(s/c(=C\c3ccco3)c2=O)=C(C(=O)OC(C)C)C1c1ccco1 (configuration not stated)	-2	-17%	?	2.9µM*	?	9

Assay outcomes from PubChem.
